D1 antag – antagonists of human D1 dopamine receptor | AID 504652 | 360,000 tested, 3.2% active | HEK293 TREx D1 cells, calcium flux, dopamine EC80; stronger effect = lower value | activity change, negative = inhibition, % at 10 µM | P21728; in the data active means activity change below about -30%
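Allosteric or orthosteric antagonism assessed as attenuation of the calcium response to EC80 dopamine, added 180 s after compound, in induced HEK293 Trex D1 cells loaded with no-wash calcium dye.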
DRD3 antagonist – antagonists of human D3 dopamine receptor; max response, negative = inhibition, %; P35462; AID 652054; 360,000 tested, 2.5% active; D3R cells, DiscoveRx beta-arrestin luminescence, antagonist mode; stronger effect = lower value; in the data active means max response below about -50%; inconclusive means no clear call, values can overlap the other calls
Target sequence (P35462 whole entry, looked up): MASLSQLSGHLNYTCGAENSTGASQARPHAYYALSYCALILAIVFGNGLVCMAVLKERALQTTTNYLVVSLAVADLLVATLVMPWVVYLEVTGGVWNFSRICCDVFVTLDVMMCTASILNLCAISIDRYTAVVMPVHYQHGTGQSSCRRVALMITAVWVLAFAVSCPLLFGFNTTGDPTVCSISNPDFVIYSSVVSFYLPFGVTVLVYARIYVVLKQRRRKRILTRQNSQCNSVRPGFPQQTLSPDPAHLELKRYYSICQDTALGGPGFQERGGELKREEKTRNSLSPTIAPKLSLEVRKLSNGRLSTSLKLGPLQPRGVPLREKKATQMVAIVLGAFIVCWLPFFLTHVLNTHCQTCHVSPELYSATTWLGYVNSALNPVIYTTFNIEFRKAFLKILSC
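Cells plated overnight at 1500 cells/well, then exposed to library compounds with dopamine controls for 90 minutes at 37 degrees C. DiscoveRx reagent added for 30–60 minutes at room temperature; luminescence read, quantitative HTS format.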
D1 ag – human D1 receptor agonism; P21728; HEK293 T-REx D1 cells, calcium flux, agonist mode; activation, % at 2 µM; 360,000 tested, 1% active; in the data active means activation above about 30%
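Tetracycline-induced HEK293 TREx D1 cells, force-coupled to calcium signalling, were dye-loaded with a no-wash calcium kit. Compound was pin-added after a 10 s baseline. Fluorescence was read kinetically at 1 cycle/s for 180 s, with calcium rises flagged as agonism.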
D1 potentiator – human D1 dopamine receptor positive modulation | HEK293 TREx D1 cells, calcium flux, dopamine EC20 potentiation | AID 504651 | potentiation, % at 10 µM | P21728 | 360,000 tested, 0.036% active; in the data active means potentiation above about 30%
DRD3 agonist – activates the human D3 dopamine receptor. P35462. D3R DiscoveRx beta-arrestin cells, luminescence, 90 min. max activation, %. 410,000 tested, 0.58% active. AID 652048; in the data active means max activation above about 30%
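Agonist mode: compounds and dopamine controls were applied to plated cells for 90 min at 37 degrees C after an overnight attachment at 1500 cells/well. Luminescent read-out followed 30 - 60 minutes at room temperature with DiscoveRx detection reagent.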
Large screens that a line does not name were inactive. A selection: hits, their analogues and other compounds. The true share with any hit is near 6%.

NC(=O)/C(N=Nc1ccccc1)=N/Nc1ccccc1	D1 antag -55
CCN(CC)S(=O)(=O)c1ccc(NC(=O)C(OC)c2ccccc2)cc1 (configuration not stated)	none
Cc1ccc(-c2nnn3c2nc(NCC(C)c2ccccc2)c2ccccc23)cc1 (configuration not stated)	none (no result: DRD3 antagonist)
O=C(NCCCN1CCN(c2ccccc2F)CC1)C1CCN(S(=O)(=O)c2cccs2)CC1	DRD3 antagonist inconclusive
Cc1c(Nc2cc(Cl)c3nonc3c2[N+](=O)[O-])c(=O)n(-c2ccccc2)n1C	DRD3 antagonist -101
CCc1cc(C(=O)NCC(c2ccco2)N2CCCCC2)sc1C (configuration not stated)	DRD3 antagonist -59
COc1ccc(-c2noc(CSCC(=O)Nc3ccc(C)cc3Br)n2)cc1OC	none (no result: DRD3 antagonist)
O=C(NCc1ccccc1Br)c1cccc2c1C(=O)c1ccc(N3CCOCC3)cc1S2(=O)=O	D1 ag 37 (no result: DRD3 antagonist, DRD3 agonist)
CCOc1ccc(S(=O)(=O)N2CCC(C(=O)N3CCN(C)CC3)CC2)cc1Cl	none
CCN(C(=O)c1cc2c(=O)oc3ccc(C)cc3c2s1)c1ccccc1F	none (no result: DRD3 antagonist)
Cc1ccc(C(=O)NC2CC3CCC(C2)N3Cc2ccco2)cc1 (configuration not stated)	D1 antag -70
FC(F)Sc1ccc(NC(=S)NCc2ccccc2)cc1	D1 antag -32
COc1ccc(Cc2noc(CN(C)CC3(N4CCOCC4)CCCCC3)n2)cc1OC	none
Cc1ccc(C)c(NC(=O)CN2CCCN(Cc3cccc(Cl)c3)S2(=O)=O)c1	D1 antag -79 (no result: DRD3 antagonist)
CC(=O)Nc1ccccc1NC(=O)C/C(C)=N/NC(=O)c1ccc([N+](=O)[O-])c(Cl)c1	DRD3 antagonist -58.0
COc1ccc(N(CC(=O)NCCc2ccccc2)S(=O)(=O)c2ccc(OC)c(OC)c2)cc1	none (no result: DRD3 antagonist)
O=C1c2ccccc2C(=O)N1CSc1nnnn1-c1ccccc1	none
O=C(CCCCCCC(=O)c1ccccc1)c1ccccc1	D1 antag -32
COc1ccc(/C=N/NC(=O)c2cccc(OC(F)(F)C(F)F)c2)cc1O	DRD3 antagonist -76
Oc1ccc(C[C@H]2CNC(=S)N2CC2CCCN2C[C@H](Cc2ccc(O)cc2)N2C[C@H](Cc3ccccc3)N(CC3CCCCC3)C2=S)cc1 (some centres not stated)	DRD3 antagonist -63.8 (no result: D1 antag, D1 ag, D1 potentiator)
COCCn1nc2cc(C(=O)NCC34CC5CC(CC(C5)C3)C4)ccc2c1OC	D1 antag -32
COc1cccc(Cn2nnc(C(=O)NCc3ccc(F)cc3)c2N)c1	D1 antag -50.5
N#Cc1cc(Cl)c(N2CCOCC2)cc1C#N	none (no result: D1 antag)
COc1cc2[nH]c3c(Cl)ncnc3c2cc1OC	none
COc1ccc(/C=C(/C(=O)c2cccs2)N2C=CC=CC2=C(C#N)C#N)cc1	DRD3 antagonist -81
Cc1ccc(-n2ncc(C#N)c2/N=C/N2CCN(C)CC2)cc1	DRD3 antagonist -76
Cc1ccccc1CS(=O)(=O)c1cn(CC(=O)N2CCC(C)CC2)c2ccccc12	D1 antag -65
Cc1ccc(OCCCCN2CCC(C)CC2)c(Br)c1	DRD3 antagonist -95.6
COC(=O)COc1cccc(/C=N/NC(=O)CCSc2ccccc2)c1	D1 antag -33.5
O=C(COc1ccccc1)NCC(=O)N/N=C/c1ccc(Cl)cc1	none
CN(CCCOc1ccccc1Br)Cc1ccccc1	DRD3 antagonist -98
Cc1cc2c(c(=O)n1Cc1cccnc1)C(c1ccccc1)C(C#N)=C(N)O2 (configuration not stated)	none
Cc1ccc(S(=O)(=O)N2CCCCC2)cc1	none
COc1cccc(NC(=O)Cn2cc(S(=O)(=O)N3CCCC3)c(S(=O)(=O)N3CCCC3)c2)c1	none (no result: DRD3 antagonist)
COc1cccc(Cn2c(N)c(C#N)c3nc4ccccc4nc32)c1OC	D1 antag -42.9
O=C(NC(Nc1nc2ccc([N+](=O)[O-])cc2s1)(C(F)(F)F)C(F)(F)F)c1cccnc1	D1 antag -34.9, D1 ag 35.9
